Source: paper PMC5540273 (PLoS ONE, 2017)

Legend:
Details in all cases: concentration: 1 μM, replicates: in singlicate; n = 1
[1] = tested on: T1, ERK8
T1 construct: gene MAPK15

[2] = tested on: ERN1
[3] = tested on: T2, FAK
T2 construct: gene PTK2

[4] = tested on: FER
[5] = tested on: FES
[6] = tested on: FGFR1
[7] = tested on: FGFR2
[8] = tested on: FGFR3
[9] = tested on: FGFR4
[10] = tested on: FGR
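Also: KINOMEscan kinase panel screen.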

## Cc1c(Cn2c(C)c(C)n3c(=O)cc(N4CCOCC4)nc23)cccc1C(F)(F)F [GSK2328680]
[1]
  %Inh: 8%
[2]
  %Inh: 9%
[3]
  %Inh: 0%
[4]
  %Inh: 15%
[5]
  %Inh: 0%
[6]
  %Inh: 0%
[7]
  %Inh: 41%
[8]
  %Inh: 6%
[9]
  %Inh: 0%
[10]
  %Inh: 20%

## Fc1ccc(-c2nc3n(c2-c2ccncc2)CCS3)cc1 [GI98581]
[1]
  %Inh: 0%
[2]
  %Inh: 28%
[3]
  %Inh: 0%
[4]
  %Inh: 13%
[5]
  %Inh: 0%
[6]
  %Inh: 0%
[7]
  %Inh: 0%
[8]
  %Inh: 20%
[9]
  %Inh: 0%
[10]
  %Inh: 21%

## Nc1nccc(-c2c(-c3ccc(F)cc3)ncn2C2CCN(Cc3ccccc3)CC2)n1 [SB-219980]
[1]
  %Inh: 0%
[2]
  %Inh: 41%
[3]
  %Inh: 0%
[4]
  %Inh: 0%
[5]
  %Inh: 23%
[6]
  %Inh: 0%
[7]
  %Inh: 0%
[8]
  %Inh: 0%
[9]
  %Inh: 0%
[10]
  %Inh: 18%

## O=C1NC(=O)C(c2ccc(Cl)cc2)=C1Nc1ccc(O)cc1 [SB-340867]
[1]
  %Inh: 29%
[2]
  %Inh: 0%
[3]
  %Inh: 0%
[4]
  %Inh: 4%
[5]
  %Inh: 0%
[6]
  %Inh: 0%
[7]
  %Inh: 0%
[8]
  %Inh: 0%
[9]
  %Inh: 0%
[10]
  %Inh: 12%

## O=C(Nc1n[nH]c2nc(-c3cccs3)c(Br)cc12)C1CCCC1 [SB-743341]
[1]
  %Inh: 61%
[2]
  %Inh: 43%
[3]
  %Inh: 1%
[4]
  %Inh: 20%
[5]
  %Inh: 18%
[6]
  %Inh: 28%
[7]
  %Inh: 0%
[8]
  %Inh: 2%
[9]
  %Inh: 3%
[10]
  %Inh: 23%

## COc1ccc2cc(-c3nc(-c4ccccc4C(C)C)[nH]c3-c3ccncc3)ccc2c1 [SB-660566]
[1]
  %Inh: 0%
[2]
  %Inh: 14%
[3]
  %Inh: 0%
[4]
  %Inh: 0%
[5]
  %Inh: 0%
[6]
  %Inh: 0%
[7]
  %Inh: 12%
[8]
  %Inh: 13%
[9]
  %Inh: 20%
[10]
  %Inh: 21%

## CSc1ccc(-c2nc3n(c2-c2ccncc2)CCC3)cc1 [SKF-105561]
[1]
  %Inh: 1%
[2]
  %Inh: 0%
[3]
  %Inh: 0%
[4]
  %Inh: 0%
[5]
  %Inh: 28%
[6]
  %Inh: 1%
[7]
  %Inh: 0%
[8]
  %Inh: 0%
[9]
  %Inh: 0%
[10]
  %Inh: 25%

## CNCc1ccc2nc(NC(=O)c3ccc(C(C)(C)C)cc3)cn2c1
[1]
  %Inh: 2%
[2]
  %Inh: 9%
[3]
  %Inh: 3%
[4]
  %Inh: 1%
[5]
  %Inh: 1%
[6]
  %Inh: 0%
[7]
  %Inh: 0%
[8]
  %Inh: 6%
[9]
  %Inh: 0%
[10]
  %Inh: 0%

## Cc1nccc(-c2c(-c3ccc(F)cc3)ncn2CCCN2CCOCC2)n1.Cl [SB-282975]
[1]
  %Inh: 9%
[2]
  %Inh: 0%
[3]
  %Inh: 35%
[4]
  %Inh: 26%
[5]
  %Inh: 12%
[6]
  %Inh: 38%
[7]
  %Inh: 22%
[8]
  %Inh: 33%
[9]
  %Inh: 0%
[10]
  %Inh: 0%

## COc1ccc(CSc2nnc(-c3ccc4nccn4c3)o2)cc1C(F)(F)F
[1]
  %Inh: 39%
[2]
  %Inh: 0%
[3]
  %Inh: 0%
[4]
  %Inh: 4%
[5]
  %Inh: 14%
[6]
  %Inh: 4%
[7]
  %Inh: 4%
[8]
  %Inh: 0%
[9]
  %Inh: 0%
[10]
  %Inh: 19%

## COc1ccc(Nc2nccc(-c3ccc(NC(=O)c4cc5cc(F)ccc5[nH]4)cc3)n2)cc1 [GSK1229496]
[1]
  %Inh: 0%
[2]
  %Inh: 0%
[3]
  %Inh: 0%
[4]
  %Inh: 16%
[5]
  %Inh: 15%
[6]
  %Inh: 0%
[7]
  %Inh: 19%
[8]
  %Inh: 9%
[9]
  %Inh: 0%
[10]
  %Inh: 10%

## COc1cc2ncnc(Nc3cccc(Br)c3)c2cc1OC.Cl [GI230329]
[1]
  %Inh: 0%
[2]
  %Inh: 2%
[3]
  %Inh: 0%
[4]
  %Inh: 31%
[5]
  %Inh: 0%
[6]
  %Inh: 0%
[7]
  %Inh: 22%
[8]
  %Inh: 11%
[9]
  %Inh: 0%
[10]
  %Inh: 26%

## Cc1c(Cn2c3ccccc3n3c(=O)cc(N4CCOCC4)nc23)cccc1C(F)(F)F [GSK2306394]
[1]
  %Inh: 26%
[2]
  %Inh: 10%
[3]
  %Inh: 0%
[4]
  %Inh: 6%
[5]
  %Inh: 0%
[6]
  %Inh: 4%
[7]
  %Inh: 2%
[8]
  %Inh: 0%
[9]
  %Inh: 0%
[10]
  %Inh: 0%

## O=C1NC(=O)C(c2ccc(Cl)cc2)=C1Nc1cccc(Cl)c1 [SB-317651]
[1]
  %Inh: 10%
[2]
  %Inh: 3%
[3]
  %Inh: 0%
[4]
  %Inh: 0%
[5]
  %Inh: 0%
[6]
  %Inh: 0%
[7]
  %Inh: 0%
[8]
  %Inh: 4%
[9]
  %Inh: 0%
[10]
  %Inh: 0%

## Cn1cnc2c(N)ncnc21 [SKF-97623]
[1]
  %Inh: 12%
[2]
  %Inh: 0%
[3]
  %Inh: 0%
[4]
  %Inh: 0%
[5]
  %Inh: 0%
[6]
  %Inh: 0%
[7]
  %Inh: 0%
[8]
  %Inh: 0%
[9]
  %Inh: 0%
[10]
  %Inh: 51%

## COc1cccc(CNC(=O)NC2CCN(c3ccnc(Nc4ccc(F)cc4)n3)C2)c1 (centres unmarked) [GSK1379723]
[1]
  %Inh: 60%
[2]
  %Inh: 4%
[3]
  %Inh: 0%
[4]
  %Inh: 6%
[5]
  %Inh: 0%
[6]
  %Inh: 0%
[7]
  %Inh: 3%
[8]
  %Inh: 15%
[9]
  %Inh: 10%
[10]
  %Inh: 8%

## Fc1ccc(-c2nc[nH]c2-c2ccncc2)cc1 [SB-217360]
[1]
  %Inh: 4%
[2]
  %Inh: 43%
[3]
  %Inh: 0%
[4]
  %Inh: 23%
[5]
  %Inh: 0%
[6]
  %Inh: 0%
[7]
  %Inh: 0%
[8]
  %Inh: 0%
[9]
  %Inh: 0%
[10]
  %Inh: 0%
